According to PubChem BioAssay (Tox21):
Values joined by “and” are separate entries in the source; they are usually repeats but may differ in a detail not shown here. Equal values may be shown once. Inconclusive results are not listed. A call without a number means that no potency is given here. The source holds several records for some structures; these can differ, active in one and inactive in another. Active and inactive are the calls of the source. Unless noted, the call rests on the fitted dose curve; in most records, active means well fitted curve in the direction sought with a large enough effect in the repeat runs; inconclusive means weak or mixed curves; inactive means no such curve, though single readings can be large; an effect the other way counts as inactive or inconclusive.

Columns and labels:
[1] = A CellTox Green Cytotoxicity Assay to monitor cytotoxicity in HepG2 cells - 8 hour (AID 1224890); further: nearly all actives have a fitted effect of over 45% in size; further: potency means the concentration at half of the fitted maximal effect
How it was run: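 HepG2 cells were seeded together with the CellTox Green dye at 600 cells/well, left 5 h at 37 C/5% CO2, then given compounds in DMSO. Fluorescence from dye bound to dead-cell DNA was read repeatedly over 40 h of treatment at 37 C.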

[2] = qHTS assay to identify small molecule antagonists of the estrogen receptor alpha (ER-alpha) signaling pathway using the BG1 cell line in the presence of 0.1 nM 17-beta-estradiol - cell viability counter screen (AID 1259241); further: nearly all actives have a fitted effect of over 40% in size; further: potency means the concentration at half of the fitted maximal effect
How it was run: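 VM7Luc4E2, 4,000 cells/well, phenol red-free medium + 10% charcoal-stripped FBS; 24 hr plating; cpd + 0.1 nM E2 final, 22 hr 37C/5% CO2; CellTiter-Fluor 30 min, fluorescence.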

[3] = qHTS assay to identify small molecule antagonists of the androgen receptor (AR) signaling pathway using the MDA cell line in the presence of 0.5 nM R1881 - cell viability counter screen (AID 1259242); further: nearly all actives have a fitted effect of over 45% in size; further: potency means the concentration at half of the fitted maximal effect
How it was run: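 MDA-kb2 cells (human breast carcinoma, stably carrying MMTV-luciferase reporter) were exposed to compounds with 0.5 nM R1881 (final) for 16 hr at 37C, 0% CO2; viability then read as live-cell protease fluorescence (CellTiter-Fluor, 30 min) in the same wells.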

[4] = molecular target: Estrogen receptor (Homo sapiens) (UniProt P03372); experiment: qHTS assay to identify small molecule antagonists of the estrogen receptor alpha (ER-alpha) signaling pathway using the BG1 cell line in the presence of 0.1 nM 17-beta-estradiol (AID 1259244); further: nearly all actives have a fitted effect of over 50% in size; further: potency means the concentration at half of the fitted maximal effect
How it was run: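 VM7Luc4E2 cells (endogenous full-length ER-alpha, stable 4xERE-luciferase) were grown 5 days in phenol red-free medium with charcoal-stripped FBS, then exposed 22 h at 37C to compounds plus 0.1 nM (final) 17beta-estradiol; ONE-Glo luminescence read-out.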

[5] = qHTS assay to identify small molecule HDAC inhibitors (AID 1259364); further: nearly all actives have a fitted effect of over 45% in size; further: potency means the concentration at half of the fitted maximal effect
How it was run: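 Wild-type HCT-116 cells were plated overnight, exposed to compounds for 2 h at 37 °C, then given HDAC-Glo class I/II luminogenic reagent for 30 min at room temperature before luminescence was read.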

[6] = qHTS assay to identify small molecule HDAC inhibitors - cell viability counter screen (AID 1259365); further: series mostly up to about 92 µM; nearly all actives have a fitted effect of over 50% in size
How it was run: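 Luminescence from CellTiter-Glo, developed 30min at room temperature, reports viability of wild-type HCT-116 cells treated 2hr with compounds at 37 C and 5% CO2 after overnight plating.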

[7] = qHTS assay to identify small molecule agonists of the sonic hedgehog signaling (Shh) pathway - cell viability counter screen (AID 1259366); further: nearly all actives have a fitted effect of over 50% in size; further: potency means the concentration at half of the fitted maximal effect
How it was run: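 Cytotoxicity counter screen run in the same wells as the Shh reporter assay. NIH/3T3 cells carrying a Gli1 response element–driven luciferase were treated with DMSO-dissolved compounds for 24hr, and live-cell protease activity was measured with CellTiter-Fluor.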

[8] = qHTS assay to identify small molecule antagonists of the sonic hedgehog signaling (Shh) pathway - cell viability counter screen (AID 1259367); further: nearly all actives have a fitted effect of over 55% in size; further: potency means the concentration at half of the fitted maximal effect
How it was run: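 Using CellTiter-Fluor, viability of Gli1-Luc reporter 3T3 cells is read by fluorescence in the wells used for the Shh luciferase assay. Treatment lasts 23 hr with conditioned medium, then reagent 1 hr at 37C.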

[9] = molecular target: Androgen receptor (Homo sapiens) (UniProt P10275); experiment: qHTS assay to identify small molecule antagonists of the androgen receptor (AR) signaling pathway using the MDA cell line in the presence of 0.5 nM R1881 (AID 1259243); further: nearly all actives have a fitted effect of over 50% in size; further: potency means the concentration at half of the fitted maximal effect
How it was run: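 MDA-kb2 human breast carcinoma cells carrying an MMTV-luciferase reporter (AR- and GR-responsive) were plated, rested 5 hr at 37C, dosed with compounds, then stimulated with 0.5 nM R1881 (final) for 16 hr; luminescence was read after ONE-Glo.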

[10] = qHTS assay to identify small molecule phospholipidosis (PLD) inducers (AID 1259344; active means well fitted curve in the direction sought with a large enough effect; an effect the other way counts as inactive or inconclusive; further: potency means the concentration at half of the fitted maximal effect)
How it was run: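 Fluorescent phospholipid staining (LipidTOX Red) measured by automated microscopy in fixed HepG2 cells after 24 h treatment; nuclei counterstained with Hoechst 33342; amiodarone as reference inducer.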

Androgen receptor (Homo sapiens), sequence (P10275 whole entry, looked up): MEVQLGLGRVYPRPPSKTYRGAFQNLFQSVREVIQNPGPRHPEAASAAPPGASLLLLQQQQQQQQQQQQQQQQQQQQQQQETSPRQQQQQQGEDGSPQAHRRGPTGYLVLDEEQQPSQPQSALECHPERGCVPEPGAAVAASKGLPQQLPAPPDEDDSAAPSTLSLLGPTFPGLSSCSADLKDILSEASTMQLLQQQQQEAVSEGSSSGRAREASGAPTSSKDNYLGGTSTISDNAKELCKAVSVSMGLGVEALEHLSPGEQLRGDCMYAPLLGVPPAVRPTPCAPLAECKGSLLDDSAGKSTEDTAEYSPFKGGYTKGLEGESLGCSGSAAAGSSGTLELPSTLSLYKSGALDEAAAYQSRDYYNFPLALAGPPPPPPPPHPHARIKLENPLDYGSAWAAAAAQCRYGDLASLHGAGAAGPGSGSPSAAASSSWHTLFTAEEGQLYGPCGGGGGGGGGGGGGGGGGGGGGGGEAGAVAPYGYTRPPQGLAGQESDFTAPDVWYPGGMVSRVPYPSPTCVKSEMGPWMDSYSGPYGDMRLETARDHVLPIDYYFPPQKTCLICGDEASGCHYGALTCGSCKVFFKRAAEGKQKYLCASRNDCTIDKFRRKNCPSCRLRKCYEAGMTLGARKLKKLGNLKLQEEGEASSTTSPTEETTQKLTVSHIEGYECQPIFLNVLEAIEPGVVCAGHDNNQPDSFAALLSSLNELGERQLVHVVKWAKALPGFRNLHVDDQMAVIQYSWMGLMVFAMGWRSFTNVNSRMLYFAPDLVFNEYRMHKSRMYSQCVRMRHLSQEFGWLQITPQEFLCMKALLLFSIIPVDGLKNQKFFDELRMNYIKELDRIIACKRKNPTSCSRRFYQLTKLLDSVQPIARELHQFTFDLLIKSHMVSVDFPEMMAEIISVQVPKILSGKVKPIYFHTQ
Estrogen receptor (Homo sapiens), sequence (P03372 whole entry, looked up): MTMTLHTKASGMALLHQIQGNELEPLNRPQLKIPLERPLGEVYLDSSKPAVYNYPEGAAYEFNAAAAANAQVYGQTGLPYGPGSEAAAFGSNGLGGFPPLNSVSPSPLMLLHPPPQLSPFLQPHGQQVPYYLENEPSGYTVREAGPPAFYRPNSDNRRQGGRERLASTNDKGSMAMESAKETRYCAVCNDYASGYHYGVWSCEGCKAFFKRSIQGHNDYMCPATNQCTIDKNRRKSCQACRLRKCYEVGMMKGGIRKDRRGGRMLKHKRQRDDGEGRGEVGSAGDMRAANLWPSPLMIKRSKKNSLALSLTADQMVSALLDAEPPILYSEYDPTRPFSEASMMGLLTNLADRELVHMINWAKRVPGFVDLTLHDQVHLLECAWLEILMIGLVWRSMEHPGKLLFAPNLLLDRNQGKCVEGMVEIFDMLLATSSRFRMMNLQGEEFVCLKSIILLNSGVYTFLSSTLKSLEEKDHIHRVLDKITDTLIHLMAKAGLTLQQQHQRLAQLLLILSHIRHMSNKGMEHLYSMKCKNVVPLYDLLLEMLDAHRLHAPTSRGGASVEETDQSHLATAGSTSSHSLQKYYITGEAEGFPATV

SMILES | Potency [1] | Potency [2] | Potency [3] | Potency [4] | Potency [5] | outcome [6] | Potency [7] | Potency [8] | Potency [9] | Potency [10]
CC(CCC(=O)O)(c1ccc(O)cc1)c1ccc(O)cc1 | inactive | inactive | inactive | inactive | inactive | inactive | inactive | inactive | – | –
Nc1ncn([C@@H]2O[C@H](CO)[C@@H](O)[C@H]2O)c(=O)n1 | inactive | inactive | inactive | inactive | inactive | inactive | inactive | – | 4.33 µM (active) and 3.76 µM (active) | inactive
CCCCC(CC)COC(=O)c1ccc(N(C)C)cc1 (stereo not drawn) | inactive | inactive | inactive | inactive | inactive | inactive | inactive | inactive | – | inactive
CC(=O)CC/C=C(\C)CCC=C(C)C | inactive | inactive | inactive | inactive | inactive | inactive | inactive | inactive | – | –
CNCCCC12CCC(c3ccccc31)c1ccccc12 | inactive | inactive | 54.5 µM (active) and inactive | 61.1 µM (active) and inactive | – | inactive | 30.6 µM (active) | 54.5 µM (active) and inactive | – | 7.94 µM (active)
O=C(/C=C/c1ccccc1)OCc1ccccc1 | inactive | inactive | inactive | inactive | – | inactive | inactive | inactive | – | inactive
CCCc1c(OCCCCc2nn[nH]n2)ccc(C(C)=O)c1O | inactive | inactive | inactive | inactive | inactive | inactive | inactive | inactive | – | inactive
O=CCCCC=O | inactive | inactive | inactive | inactive | – | inactive | inactive | inactive | – | inactive
COC(=O)Nc1nc2ccc(S(=O)c3ccccc3)cc2[nH]1 (stereo not drawn) | inactive | inactive | inactive | inactive | inactive | inactive | inactive | inactive and 11.9 µM (active) | – | inactive
Cc1ccc(C)c(O)c1C | inactive | inactive | inactive | inactive | inactive | inactive | inactive | inactive | inactive | –
CN(C)CCN(Cc1cccs1)c1ccccn1 | inactive | inactive | inactive | inactive | – | inactive | inactive | inactive | – | inactive
CC(C)OC(=O)C(C)(C)Oc1ccc(C(=O)c2ccc(Cl)cc2)cc1 | inactive | inactive | inactive | 61.1 µM (active) and inactive | inactive | – | inactive | inactive | 43.3 µM (active) and 29.8 µM (active) | inactive
CCCCOCCOCCOCCO | inactive | inactive | inactive | inactive | inactive | inactive | inactive | inactive | – | –
C=C(C)C(=O)OCCOC(=O)C(=C)C | inactive | inactive | inactive | inactive | inactive | inactive | inactive | inactive | inactive | –
O=C(OCc1ccccc1)c1ccccc1O | inactive | inactive | inactive | inactive | 24.2 µM (active) and 24.3 µM (active) | inactive | inactive | inactive | – | –
Nc1ncnc2nc[nH]c12 | inactive | inactive | inactive | inactive | inactive | – | inactive | inactive | – | inactive
O=CCc1ccccc1 | inactive | inactive | inactive | – | – | inactive | inactive | inactive | – | –
O=C1OC2(c3cc(Br)c(O)c(Br)c3Oc3c2cc(Br)c(O)c3Br)c2c(Cl)c(Cl)c(Cl)c(Cl)c21 | 3.47 µM (active) and 16.7 µM (active) | 8.64 µM (active) and 23.4 µM (active) | 6.12 µM (active) and 18.6 µM (active) | – | inactive | inactive | 9.7 µM (active) and 16.6 µM (active) | 3.86 µM (active) and 14.8 µM (active) | – | –
CC(C)Oc1ccc2c(=O)c(-c3ccccc3)coc2c1 | inactive | inactive | inactive | – | 2.37 µM (active) | inactive | inactive | inactive | – | inactive
Brc1cc(Oc2cc(Br)c(Br)c(Br)c2Br)c(Br)c(Br)c1Br | inactive | inactive | inactive | – | inactive | inactive | inactive | inactive | – | –
CCCC(=O)O | inactive | inactive | inactive | – | inactive | inactive | inactive | inactive | – | inactive
CC(C)=CCCC(C)CCO (stereo not drawn) | inactive | inactive | inactive | inactive | – | inactive | inactive | inactive | – | –
CCCCNS(=O)(=O)c1ccccc1 | inactive | inactive | inactive | inactive | – | inactive | inactive | inactive | – | –
C[Si](C)(C)O[Si](C)(C)C | inactive | inactive | inactive | – | inactive | inactive | inactive | inactive | – | inactive
